Screen size: about 48,000 compounds; about 13,000 (27%) showed an effect of 50% or more. The list shows a part of the results.
The molecules below were run on Wolbachia pipientis (assay: Anti-Wolbachia Cell-Based Screen). Conditions: 5 µM.
Assay type: functional
Parameters: scale not given: in the data most compounds retested in dose-response had high values

| Compound | Percent Effect [%] |
| --- | --- |
| CCN1C(=O)CC[C@]12CC[C@@H](NC(=O)c1cc(C)on1)CC2 | -41.62 |
| COc1cc(CCC(=O)N2CCC(c3cnccn3)CC2)on1 | 147.9 |
| CCCOc1ccc2ccccc2c1CN1CC[C@@]2(O)CCNC[C@H]2C1 | 3.118 |
| CCCn1nnc(NCc2ccccc2OCc2ccc(Cl)cc2)n1 | 104.8 |
| Cc1ccc(C(=O)NC2CCN(C)CC2)cc1N(C)S(C)(=O)=O | 12.36 |
| Fc1ccccc1Cc1noc(CN2CCC(N3CCSCC3)CC2)n1 | 5.463 |
| CN(C)C(=O)CN1C(=O)CCC12CCN(Cc1ccsc1)CC2.O=C(O)C(F)(F)F | 105.6 |
| COCC(=O)N1CCCCC1c1nc(C)c2c(n1)N(CC1CC1)C(=O)C2 (stereo not drawn) | 105.7 |
| N#Cc1ccc(N2CCC3(CCC(=O)N3Cc3cccnc3)CC2)nc1.O=C(O)C(F)(F)F.O=C(O)C(F)(F)F | 109.7 |
| CC(C)CC(NC(=O)c1ccc[nH]1)C(=O)N1CCC(CO)CC1 (stereo not drawn) | 4.263 |
| COc1ccccc1OC1CN(C(=O)C(c2ccccc2F)N(C)C)C1 (stereo not drawn) | 10.69 |
| CN(Cc1ccco1)C(=O)Nc1ccc(=O)n(C)c1 | 2.905 |
| CCNc1cc2c(nn1)CCN(C(=O)c1ccc3cc[nH]c3c1)C2 | 0.8681 |
| CN(C)C(=O)N1CCCn2nc(CNC(=O)CCc3cccs3)cc2C1 | 2.264 |
| Cc1cnn(C(C)C2CC2)c1NC(=O)c1cnccn1 (stereo not drawn) | 2.38 |
| CCOCCNC(=O)c1cnc(Sc2nccn2C)c(Cl)c1 | 13.89 |
| CN(Cc1cccc(C(N)=O)c1)CC1CCCN1c1cccnn1 (stereo not drawn) | 103.6 |
| COCC(=O)N1CCC(C(=O)N(C)C(C)c2ccon2)CC1 (stereo not drawn) | 2.013 |
| O=C(Cn1ccc(=O)cc1)NCc1ccc2sccc2c1 | -4.934 |
| COc1cc2c(cc1CNC(=O)C(C)n1ccnc1C(C)C)OCCO2 (stereo not drawn) | -1.746 |
| CCOCc1nnc(NCc2cccnc2)o1 | -1.439 |
| CCOCC(=O)N1CCC2(CC1)COC(COCc1ccccn1)C2.O=C(O)C(F)(F)F (stereo not drawn) | -4.838 |
| CC(CNC(=O)c1ccc(Cl)cc1I)N1CCCC1 (stereo not drawn) | -14.44 |
| Cn1cc(CNC(=O)NCCOc2ccc(F)c(F)c2)cn1 | -13.41 |

| Compound | Percent Effect [%] |
| --- | --- |
| CCCN(CC1COc2ccccc2O1)C(=O)c1ncoc1CC (stereo not drawn) | -65.56 |
| CCN(CC)C1(Cc2cc(-c3cccc(O)c3)on2)COC1 | -3.325 |
| Cc1cc2ccccc2n1CCC(=O)N1CCN(C)CC1C(N)=O (stereo not drawn) | 104.9 |
| COc1ccc(NC(=O)CCC2CCCN(S(=O)(=O)C3CC3)C2)c(C)c1 (stereo not drawn) | -10.5 |
| Clc1ccc2nc(N3CCC(NCCCC4CCOC4)CC3)sc2c1 (stereo not drawn) | 5.411 |
| Cc1nc(C2CCCN(C(=O)c3ccc(S(C)(=O)=O)cc3)C2)no1 (stereo not drawn) | 120.9 |
| CC(C)N1CCN(CCn2cnc3c(F)cccc3c2=O)CC1 | -1.52 |
| Cc1cnn(Cc2cc(F)ccc2F)c1NC(=O)C1COCCO1 (stereo not drawn) | -3.747 |
| CC(C)C(C(=O)N1CCC(N(C)c2cccnn2)CC1)n1cncn1 (stereo not drawn) | 6.546 |
| CNC(=O)C1(C)CN(c2nnc(C)c3ccccc23)CCO1 (stereo not drawn) | 101.8 |
| O=C(Nc1cnn(Cc2ccc(Cl)cc2)c1)N[C@@H]1C=C[C@H](CO)C1 | -9.454 |
| CCOC(=O)N1CCC2(CCCN(C3CCOCC3)C2=O)C1 (stereo not drawn) | 112 |
| COCCCN1CCC(c2nc3c([nH]2)CC(C)(C)CNC3=O)C1 (stereo not drawn) | -5.99 |
| O=C(CCc1nc2cccnc2[nH]1)NCc1ccc2c(c1)OCO2 | 27.54 |
| CCc1c(O)nc(SC(C)CC)n(-c2ccccc2)c1=O (stereo not drawn) | -9.121 |
| CNC(=O)[C@H]1C[C@@H]2CN(S(=O)(=O)c3ccccc3)C[C@@H]2N1C(C)=O | -8.592 |
| CC(C)c1nc2oc(C(=O)N3CCOCC3)c(N)c2c2c1CCCC2 | 100.5 |
| CC(C)Cc1cc(NC(=O)c2ccc3[nH]nnc3c2)n(C)n1 | -17.03 |
| CCN(CC)c1ncccc1CNCc1cc2ccccc2s1 | 111.2 |
| CC(C#N)(NC(=O)COc1ccccc1Br)C1CC1 (stereo not drawn) | 18.27 |
| CCN1CCN(c2ccc(NC(C)c3nc(C(C)C)no3)c(C)c2)CC1 (stereo not drawn) | 117.8 |
| Cc1cc(-n2cncn2)n2ncnc2n1 | 116 |
| NCc1cnn(-c2ccccc2C(=O)N2CCCC(C(N)=O)C2)c1 (stereo not drawn) | 94.05 |
| O=C1CC(c2ccncc2)c2c(c(C(=O)O)cn2-c2ccc(F)cc2)N1 (stereo not drawn) | 5.752 |

| Compound | Percent Effect [%] |
| --- | --- |
| O=C(c1cccnc1)N1Cc2[nH]nc(COCCO)c2C1 | -11.56 |
| Cc1ncsc1C(=O)N1CCc2nnc(C3CCCCN3C)n2CC1 (stereo not drawn) | 103.3 |
| CCCn1nnnc1CN(c1ccc(N2CCOCC2)cc1)C(C)C | -9.048 |
| CNS(=O)(=O)CCCN1CCCCCC1c1ccc(C)o1 (stereo not drawn) | -40.39 |
| Cc1cc2c(=O)n(CCSc3cnn[nH]3)cnc2s1 | 114.6 |
| O=C(C1CCC1)N1CCN(Cc2ccsc2)[C@H]2CS(=O)(=O)C[C@H]21 | -4.22 |
| CCN(C)CC1CCN(C(=O)Nc2ccc(-c3csnn3)cc2)C1 (stereo not drawn) | -9.21 |
| Cn1cc(CN2CCc3nc4sccc4c(=O)n3CC2)cn1 | 107.2 |
| COCCCn1ccc(NC2CCSCC2)n1 | -2.987 |
| CCn1c(=O)n(Cc2nc(C3CC3)no2)c2ccccc21 | -1.691 |
| COc1cc(Cl)cc(CN2CCCC(N3CCOCC3)C2)c1OC (stereo not drawn) | 106.9 |
| O=C1CC2(CCN(CCCF)CC2)CN1Cc1cc(F)cc(F)c1 | 93.67 |
| CCOCC1CC2(CCN(C(=O)CC3=CCCCC3)CC2)CO1 (stereo not drawn) | -15.26 |
| COc1ccc(CN2C[C@@H](F)[C@@H](OCc3nc4cnccc4[nH]3)C2)cn1 | -7.55 |
| Cl.FC(F)CNc1cnc(C2CCCN2)cn1 (stereo not drawn) | 111.3 |
| Cn1nc(Cn2cccn2)c2c1CN(Cc1ccoc1)C2.O=C(O)C(F)(F)F | -5.298 |
| N#Cc1cccc(N2CCCC3(C2)CN(c2nncs2)CCO3)c1 (stereo not drawn) | -22.42 |
| O=C(O)C(F)(F)F.c1cnc(N2CCO[C@H]3CN(CC4CCOC4)C[C@H]32)cn1 (stereo partly drawn) | 122.8 |
| c1ccc(Cc2noc(CN3CCCCC3C3OCCO3)n2)cc1 (stereo not drawn) | -5.666 |
| Cc1cnn(CC(C)NCc2cc(=O)n3ccccc3n2)c1 (stereo not drawn) | 4.155 |
| CC(NC(=O)CCc1cccc(OC2CCCC2)c1)c1nncn1C (stereo not drawn) | -2.207 |
| CSCCc1c(-c2ccccc2)ncn1[C@H]1C[C@@H](C(=O)O)N(C)C1 | 9.47 |
| Cc1cccc2c(=O)c(C(=O)N3CCCC4(CN(C)C(=O)O4)C3)c[nH]c12 (stereo not drawn) | 3.697 |
| CC(C)c1cc(C(=O)N2CCN(Cc3ccco3)CC2)n[nH]1 | 11.56 |

| Compound | Percent Effect [%] |
| --- | --- |
| CCC(C)NC(=O)c1coc(COc2cccc(F)c2)n1 (stereo not drawn) | -23.89 |
| Cc1cnn(CC2CCCCN2C(=O)c2ccc(CN(C)C)cc2)c1 (stereo not drawn) | 17.54 |
| CN(C)C(=O)CCS(=O)(=O)Cc1cc(Cl)c2c(c1)OCO2 | 106.6 |
| CNC(=O)C1CCCN(C(=O)OC)C1 (stereo not drawn) | -23.89 |
| CNCc1ccc([C@@H]2CN(C(C)=O)C[C@H]2C(N)=O)cc1.Cl | 129.4 |
| CCc1c(C(=O)N2CCOC(C)(C)C2)cnn1-c1ccccn1 | 19.62 |
| CC(C)n1ccc(-c2cc(C(=O)N3CCN(C)CC3)c3ccccn23)n1.O=C(O)C(F)(F)F | -12.81 |
| CC(NCc1ccc(F)cc1)c1ccc(OCC(=O)NC2CC2)cc1 (stereo not drawn) | 13.29 |
| COc1ccc(CN2CCOC[C@H](OCCC(C)C)C2)cc1 | 0.3051 |
| CCC(NC(=O)c1coc(COc2cccc(F)c2F)n1)C(=O)NC (stereo not drawn) | -19.24 |
| CC(=O)c1cccc(OCCCC(=O)N(C)Cc2cscn2)c1 | 4.484 |
| C=C(C)COc1ccccc1CN1CCC(NC(C)=O)CC1 | 100.9 |
| O=C(c1ccc[nH]1)N1CCOCC2(C1)CN(c1ccccc1)C(=O)CO2 (stereo not drawn) | 99.07 |
| CCn1nc(CC(C)C)cc1C(=O)NCCS(=O)(=O)N(C)C | 162.2 |
| Cc1ncnc2c1CCN(C(=O)c1cccnc1)CC2 | -9.06 |
| Cn1c(-c2cccs2)nn(CCNS(=O)(=O)c2ccccc2Cl)c1=O | 11.66 |
| CCOC(=O)c1ccccc1NC(=O)CN(C)Cc1ccccc1Cl.O=C(O)C(=O)O | 16.66 |
| CCOc1ccc(N(CCC#N)C(=O)c2ccc(SC)nc2)cc1 | -11.41 |
| O=C(O)c1cccn1-c1ccc2c(c1)OCCO2 | 96.33 |
| CC(C(=O)NCc1ccc(-n2cncn2)nc1)S(C)(=O)=O (stereo not drawn) | -11.84 |
| Cc1cccc(COc2ccccc2C(=O)N2CCC(C(N)=O)CC2)c1 | 0.1214 |
